Screening data (PubChem BioAssay)
USP30 inh – blocks human USP30 ubiquitin-rhodamine cleavage; Q70CQ3; purified USP30, Ub-rhodamine cleavage fluorescence; inhibition, % at 25 µM; AID 1645860; hit rate 5.3% among 47,000
Target sequence (Q70CQ3 whole entry, looked up): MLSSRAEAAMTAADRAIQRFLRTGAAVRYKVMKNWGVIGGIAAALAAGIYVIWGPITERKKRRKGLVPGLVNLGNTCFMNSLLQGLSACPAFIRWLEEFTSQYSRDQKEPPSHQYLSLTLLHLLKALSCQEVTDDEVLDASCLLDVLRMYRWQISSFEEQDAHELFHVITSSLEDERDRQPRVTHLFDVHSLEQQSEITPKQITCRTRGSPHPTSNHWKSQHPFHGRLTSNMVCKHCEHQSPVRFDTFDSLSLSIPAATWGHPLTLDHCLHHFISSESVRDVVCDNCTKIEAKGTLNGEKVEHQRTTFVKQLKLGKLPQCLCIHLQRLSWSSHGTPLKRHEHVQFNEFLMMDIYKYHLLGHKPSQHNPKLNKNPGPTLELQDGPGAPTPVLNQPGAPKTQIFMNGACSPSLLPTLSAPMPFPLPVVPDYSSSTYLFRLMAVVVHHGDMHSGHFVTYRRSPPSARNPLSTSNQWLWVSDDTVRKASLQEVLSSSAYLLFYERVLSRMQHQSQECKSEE
USP8 inh – blocks human USP8 ubiquitin-rhodamine cleavage. hit rate 4.2% among 47,000. inhibition, % at 20 µM. purified USP8, Ub-rhodamine cleavage fluorescence, 30 min
USP17 block – human USP17-like deubiquitinase inhibition | A8MUK1 | purified USP17, Ub-rhodamine cleavage fluorescence, 3 h | inhibition, % at 50 µM | hit rate 6.5% among 47,000
USP7 inh – inhibitors of human USP7 deubiquitinase; inhibition, % at 20 µM; hit rate 0.3% among 47,000; Q93009; purified USP7, Ub-rhodamine cleavage fluorescence
UCHL1 block – blocks human UCHL1 ubiquitin-rhodamine cleavage | P09936 | purified UCHL1, Ub-rhodamine cleavage fluorescence | inhibition, % at 20 µM | hit rate 0.2% among 47,000
USP10 block – inhibitors of human USP10 deubiquitinase; Q14694; purified USP10, Ub-rhodamine fluorescence, 60 min; inhibition, % at 20 µM; hit rate 1.1% among 47,000; AID 1645856
The depositor's hits bear a star; i = inactive; . = no result given. Hits are enriched below; roughly 13% of the tested compounds scored in any of these assays. No stated cut-off is given here; in the data, active means inhibition above about 30%; inactive means the rest.

SMILES	USP30 inh	USP8 inh	USP17 block	USP7 inh	UCHL1 block	USP10 block
CCCCN1Cc2sc(NC(=O)Nc3ccccc3F)nc2C1=O	1	2	33*	5	1	0
Cc1ccc(S(=O)(=O)N2CC(C(=O)NC3CCCCC3)C3(CCOCC3)C2)cc1 (configuration not stated)	31*	22	16	5	6	2
CN(C)c1ccc(CN2CCOC[C@H]2c2ncc(-c3cccnc3)[nH]2)cc1	-38	33*	-66	-35	9	-1
Cn1c(=O)c2c(nc3n(CCO)c(-c4ccc(Cl)cc4)cn23)n(C)c1=O	36*	-11	5	-6	4	0
O=C1Cc2ccccc2C(=O)N1Cc1cccc(Cl)c1	-74	88*	17	-40	2	1
CCc1nnc(CN2CCCC2Cn2cc(C)cn2)o1 (configuration not stated)	-33	14	0	-1	-3	-3
Cc1ccc(NC(=O)c2cc(=O)n(C)c3c2c(=O)n(C)c(=O)n3C)cc1C	-1	2	44*	4	-1	-3
CC1=C(c2ccc(C)c(C)c2)S(=O)(=O)NC1=NCC(=O)Nc1ccc(F)cc1F	3	9	48*	7	0	6
Cc1ccc(S(=O)(=O)N2CCN(C(=O)CN3CCc4ccccc43)CC2)c(C)c1	4	16	26	-1	0	-5
COc1cccc(C(=O)COC(=O)c2cc(=O)[nH]c3ccccc23)c1	-26	2	37*	5	1	-1
CN(C)CCNc1ncnc2scc(-c3ccc(F)cc3)c12	14	21	9	5	-2	0
O=C(NCc1ccccc1F)C1CCN(c2cc(N3CCOCC3)ncn2)CC1	2	-6	-5	3	-1	-1
Cc1ccc2[nH]c(=O)c(CN(Cc3cccnc3)C(=O)c3cccc(Cl)c3)cc2c1	51*	12	9	0	2	0
O=C1CC(c2noc(-c3ccncc3)n2)CN1Cc1ccccc1 (configuration not stated)	-10	0	-16	-3	-5	-3
O=C(NCCc1nc2ccccc2n1CCOc1ccccc1Cl)C1CCCCC1	55*	83*	64*	22	2	38*
Cn1c2ccccc2c(=O)c2c(=O)n(Cc3ccco3)c(-c3ccccc3F)nc21	-29	90*	9	5	11	61*
Cc1nnc(SCC(=O)Nc2ccc(Cl)c(Cl)c2)c2ccccc12	-13	4	-17	2	-5	1
O=C(c1ccc(F)cc1)N1CCC(C2CCNCC2)CC1	-3	-1	-6	-2	-2	4
COc1ccc(NC(=O)C2[C@@H]3C(=O)N(C4CCCCC4)C(=O)[C@@H]3[C@H]3c4ccccc4C=CN23)cc1 (some centres not stated)	-60	78*	60*	-55	-83	-16
O=C(c1cccc(S(=O)(=O)Nc2cc(Cl)ccc2Cl)c1)N1CCCCCC1	0	-127	-35	0	-1	17
O=C(Nc1ccc2c(c1)OCO2)C1[C@@H]2C(=O)N(c3ccccc3)C(=O)[C@@H]2[C@H]2c3ccccc3C=CN12 (some centres not stated)	-255	49*	12	-139	-154	-5
CN1CC2CN(S(=O)(=O)c3ccc(Cl)cc3)CCN2Cc2ccccc21 (configuration not stated)	i	-261	-148	-134	-156	-1
O=C(C1CCC1)N1CCC(c2nc3c(nnn3Cc3c(F)cccc3Cl)c(=O)[nH]2)CC1	6	0	-5	-26	-4	3
Cc1ccc(S(=O)(=O)c2cnc3ccccc3c2Nc2ccc3c(c2)OCCO3)cc1	27	7	.	13	9	6
Cc1cc(NS(=O)(=O)c2ccc(NC(=O)COc3ccc(C(=O)c4ccccc4)cc3)cc2)nc(C)n1	21	20	22	0	0	11
SMILES	USP30 inh	USP8 inh	USP17 block	USP7 inh	UCHL1 block	USP10 block
COc1cc(C2C3=C(CC(c4ccco4)CC3=O)Nc3ccccc3N2C(=O)c2ccccc2)cc(OC)c1OC (configuration not stated)	-8	34*	6	6	5	1
Cc1cc(C)c(S(=O)(=O)Nc2cc(C(=O)O)ccc2N2CCN(C)CC2)c(C)c1	-24	77*	9	-11	1	-2
Cn1c(=O)c2c(ncn2CC(=O)NC2CCCc3ccccc32)n(C)c1=O (configuration not stated)	17	1	13	1	0	0
CCCn1c(=O)c2sccc2n2c(CCC(=O)NCCC3=CCCCC3)nnc12	2	14	5	2	2	-1
O=C(Nc1ccc2c(c1)OCO2)c1ccc2noc(-c3ccc(Cl)cc3)c2c1	10	5	38*	11	2	11
CC(=O)N1CCCc2cc(S(=O)(=O)N3CCN(Cc4ccccc4)CC3)ccc21	-2	1	-20	-3	0	-1
CCn1c(COc2ccc(Cl)c3cccnc23)nnc1SC(F)F	40*	13	18	-22	0	0
CCc1ccc(OCCOCCN2CCNCC2)cc1	15	1	0	5	1	-1
O=C(C1CCCN(S(=O)(=O)N2CCCCCC2)C1)N1CCN(c2ccccc2F)CC1 (configuration not stated)	2	-5	-3	-4	-2	-1
CCCC(=O)N1CCN(c2ccc(Nc3ccccc3)nn2)CC1	6	21	5	-2	2	1
Cc1ccc(C)c(NC(=O)c2ccc3c(c2)N(S(C)(=O)=O)CC3)c1	-4	-5	-11	-2	0	6
O=C(CCn1c(=O)c2ccccc2n(Cc2ccc(F)cc2Cl)c1=O)NCc1ccco1	15	48*	38*	-8	4	40*
CC(=O)NC(Cc1ccccc1)C(=O)NC1CCN(C(=O)Nc2ccc(C)cc2)CC1 (configuration not stated)	22	4	11	-7	3	3
CNc1cc(C2CCCN2C(=O)c2cccnc2OC)nc(C)n1 (configuration not stated)	3	0	0	3	0	1
Cc1nnc(Nc2cccc(C3CCCN(CC(N)=O)C3)n2)s1 (configuration not stated)	30*	5	8	1	0	4
COc1ccc(CCC(=O)Nc2nnc(C3CC(=O)N(c4ccc(C)cc4)C3)s2)cc1 (configuration not stated)	8	9	0	8	2	38*
COc1ccc(C2NC3=NCN(C(C)C)CN3c3nc4ccccc4n32)cc1 (configuration not stated)	33*	23	12	1	3	2
Cc1c(Cl)cccc1NC(=O)c1ccc(N2CCCC2)nn1	61*	-17	56*	-3	-2	-4
Cc1ccc(CNC(=O)CCCCCn2c(=O)c3sccc3n(CC(=O)c3ccc(Cl)cc3)c2=O)cc1	-36	8	-3	9	-8	-4
COc1ccccc1N1CCN(C(=O)c2ccc3c(=O)n(CCc4ccccc4)c(=O)[nH]c3c2)CC1	35*	30	20	7	6	40*
CCC(=O)N1CC(C(=O)Nc2ccc(F)cc2)C2(CCOCC2)C1 (configuration not stated)	-15	-5	-7	3	-2	0
COc1ccc(NS(=O)(=O)c2ccc(NC(=O)CN(c3ccc(F)cc3)S(C)(=O)=O)cc2)cc1	0	0	5	1	4	11
